RORgamma inh: qHTS for inhibitors of ROR gamma transcriptional activity. Potency, µM (titrated, usually from 53.6 µM), for inactives: at the highest dose activity change, negative = inhibition, hits mostly inhibitors. Drosophila S2 Gal4-RORgamma UAS-luciferase reporter, 20 h. hit rate 5.4% among 310,000. Nuclear receptor ROR-gamma (Mus musculus), P51450. AID 2551, 2010; note: nearly all actives have a fitted effect of over 60% in size
Target sequence (P51450 whole entry, looked up, the tested form may be a part): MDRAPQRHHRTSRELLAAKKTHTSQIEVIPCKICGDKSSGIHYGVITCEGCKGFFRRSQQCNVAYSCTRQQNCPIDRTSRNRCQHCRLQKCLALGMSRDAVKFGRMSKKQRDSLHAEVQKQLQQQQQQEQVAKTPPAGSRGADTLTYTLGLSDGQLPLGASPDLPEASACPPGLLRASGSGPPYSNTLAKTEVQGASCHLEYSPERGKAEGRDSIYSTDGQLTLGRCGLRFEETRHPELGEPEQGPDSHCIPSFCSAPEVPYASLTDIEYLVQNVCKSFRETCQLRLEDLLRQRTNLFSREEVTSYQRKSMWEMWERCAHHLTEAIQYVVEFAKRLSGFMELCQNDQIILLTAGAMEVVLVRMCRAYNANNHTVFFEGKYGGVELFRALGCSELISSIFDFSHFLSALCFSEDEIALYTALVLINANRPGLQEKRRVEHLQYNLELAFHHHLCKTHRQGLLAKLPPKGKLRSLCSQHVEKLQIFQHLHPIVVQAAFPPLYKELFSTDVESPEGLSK
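Drosophila Schneider cells stably carrying a metallothionein-driven Gal4 DBD–ROR gamma fusion and a UAS-Photinus luciferase reporter were exposed to compound for 1 hr, then induced with copper sulfate (700 uM final) for 20 hr at ambient temperature before luminescence reading.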
Tau fluor cs: Counterscreen qHTS for Inhibitors of Tau Fibril Formation, Fluorescence Polarization; Potency, µM (series often up to 57.7 µM), without a hit: top-dose activity change, negative = decrease; tau K18 P301L Alexa594 fluorescence, heparin fibrillization; hit rate 0.93% among 280,000; note: nearly all actives have a fitted effect of over 55% in size
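Human tau K18 P301L (15 uM unlabeled, 0.24 uM Alexa 594-labeled) in 100 mM sodium acetate pH 7 with 20 uM heparin, 6 hr at 37 C. ThT 30 uM added, 1 hr ambient; Alexa 594 FP and total fluorescence read at 555/632 nm.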
Tau fibril FP: qHTS for Inhibitors of Tau Fibril Formation, Fluorescence Polarization. Microtubule-associated protein tau (Homo sapiens), P10636. K18 P301L tau heparin fibrillization, Alexa594 FP, 6 h. Potency, µM (highest dose often 57.7 µM), for the others: at the top dose activity, negative = inhibition, usual class: inhibitors. hit rate 0.39% among 280,000. AID 1468, 2008; note: nearly all actives have a fitted effect of over 55% in size
Target sequence (P10636 561-689 P618L limits assumed): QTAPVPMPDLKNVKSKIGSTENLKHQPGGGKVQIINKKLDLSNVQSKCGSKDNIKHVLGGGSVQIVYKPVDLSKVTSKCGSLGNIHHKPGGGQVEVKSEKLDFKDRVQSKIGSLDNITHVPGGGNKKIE
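K18 P301L tau (15 uM unlabeled/0.24 uM Alexa 594-labeled, final) + compound + heparin 20 uM final; 100 mM NaOAc pH 7; 6 hr 37 C; ThT 30 uM final added, 1 hr RT; FP ex 555/em 632 nm.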
Gal4-VP16 FLuc: VP16 counterscreen qHTS for inhibitors of ROR gamma transcriptional activity; Drosophila S2 Gal4-VP16 UAS-luciferase, luminescence, 20 h; Potency, µM (series often up to 53.6 µM), for the others: at the top dose activity, negative = inhibition, actives largely listed as inhibitors; hit rate 3.5% among 310,000;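 note: Gal4-VP16 expression switched on by copper sulfate through the metallothionein promoter; nearly all actives have a fitted effect of over 50% in size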
Tau fibril ThT: qHTS for Inhibitors of Tau Fibril Formation, Thioflavin T Binding | Microtubule-associated protein tau (Homo sapiens), P10636 | recombinant tau K18 P301L (four-repeat tau fragment), heparin-induced fibrillization, ThT fluorescence | Potency, µM (doses to about 57.4 µM), inactives show at the highest dose activity, negative = inhibition, actives largely listed as inhibitors | hit rate 2.1% among 270,000 | AID 1460, 2008; note: nearly all actives have a fitted effect of over 55% in size
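Heparin-induced (20 uM) aggregation of recombinant human K18 P301L tau, 15 uM unlabeled with 0.24 uM labeled, pH 7 acetate buffer, 6 hr at 37 C with compound. Fibrils quantified by 30 uM ThT fluorescence after 1 hr ambient incubation.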
Numbers without * were called inactive; ? = inconclusive; · = no result shown; [ ] = remark or other dose. Hits are enriched below; roughly 7.3% of the tested compounds scored in any of these assays. Calls come from the whole dose curve; as a rule, active = well fitted curve in the direction sought with a large enough effect; inconclusive = small, poorly fitted or top-dose-only effect, or another doubt; inactive = no such curve, though single readings can be large; an effect the other way counts as inactive or inconclusive. % is set by controls: 0 for no effect and ±100 for the full control effect; potency is the fitted concentration of half-maximal effect.

SMILES	RORgamma inh	Tau fluor cs	Tau fibril FP	Gal4-VP16 FLuc	Tau fibril ThT
Cc1ccc(N=Nc2c(=O)[nH]n3c(C)cc(C)nc23)cc1	?	-12%	-5%	-8%	20µM*
COc1ccc(C(=O)Nc2ccc3oc(-c4cc(Cl)ccc4Cl)nc3c2)cc1Br	·	-27%	-10%	·	-13%
CC1C/C(=C/c2cccn2C)C(=O)/C(=C/c2cccn2C)C1 (configuration not stated)	13µM*	?	-15%	?	?
C1=CC2c3ccccc3NC(c3ccncc3)C2C1 (configuration not stated)	?	?	?	-2%	22µM*
COc1ccc(Nc2cc(Nc3cccc(OC)c3)ncn2)cc1	11%	·	·	7%	·
Cc1nc(-c2ccc(S(=O)(=O)Nc3ccc(Br)cc3F)cc2)co1	0%	·	·	-6%	·
CCOC(=O)c1c(C)[nH]c(=S)c(C#N)c1-c1ccc(Cl)cc1	11µM*	7%	2%	?	-9%
Oc1c(Cl)cc(Cl)cc1C=Nc1ccc(Br)cc1	?	-8%	-4%	-6%	?
CC(=O)c1ccc(NC(=O)c2cc(C)nc3c2c(C)nn3-c2ccc(C)cc2)cc1	·	?	-15%	·	-9%
COc1ccc(N2CCC(CNC(=S)Nc3c(C)cc(C)cc3C)C2)cc1 (configuration not stated)	1.4µM*	-27%	4%	7.1µM*	?
CSc1nc(NS(=O)(=O)c2ccc(F)cc2F)nn1C	1%	·	·	-1%	·
CCN(CC)C(=O)c1ccc(Oc2ccc([N+](=O)[O-])cc2Cl)cc1	39%	-1%	7%	-8%	-2%
Cc1ccc(N=Nc2c(N)[nH]n3c(=O)c4c(nc23)CCCC4)cc1	-23%	-13%	2%	2%	1.4µM*
Cc1cccc(CN2CCCC(C(=O)c3ccc4c5c(cccc35)CC4)C2)n1 (configuration not stated)	4µM*	-6%	-6%	13µM*	-5%
COc1cc(CNc2ccc(N3CCCC3)cc2)ccc1OCc1ccccc1F	-1%	6%	1%	-12%	4%
CC(C)(C)OC(=O)[C@H](Cc1ccccc1)NC(=O)c1[nH]cnc1C(=O)Nc1ccc(Cl)cc1	4µM*	?	13µM*	8.9µM*	15%
CCN(CC)c1cc(C)c2cc(NC(=O)/C=C/c3cc(OC)c(OC)c(OC)c3)ccc2n1	·	?	9%	·	4.5µM*
O=C(O)c1ccc(N/N=C/c2cc(Br)cs2)cc1	6.3µM*	·	·	1µM*	·
c1ccc(C(NCc2cccnc2)(c2ccccc2)c2ccccc2)cc1	-31%	·	·	0%	·
COc1ccc(C(=O)/C=C/C(=O)N(CC(=O)NC2CCCCC2)Cc2cccs2)c(O)c1	7.9µM*	-10%	-8%	5µM*	?
CN(C)/C=N/C(=S)Nc1ccccc1Cl	6.3µM*	-5%	-2%	8%[10 µM]	-1%
COc1ccc(CNC(=S)Nc2cc(OC)ccc2OC)cc1	18µM*	-6%	9%	?	0%
Cc1ccc(-n2[nH]c(C)c(C=Nc3ccc(Br)cn3)c2=O)cc1	-5%	-8%	-1%	-2%	-12%
Cc1nc2c(c(C)c1CCC(=O)Nc1cccc(C(F)(F)F)c1)c(=O)n(C)c(=O)n2C	·	-21%	?	·	2%
CC(C)(O)C(=O)N=Nc1c(O)[nH]c2ccccc12	?	13%	5%	?	10%
SMILES	RORgamma inh	Tau fluor cs	Tau fibril FP	Gal4-VP16 FLuc	Tau fibril ThT
CCOC(=O)c1ccccc1NC(=S)N1CCC(C)CC1	13µM*	-6%	1%	?	-7%
NC(=O)c1c(NC(=O)c2noc3c2CCCC3)sc2c1CCCC2	·	-26%	?	·	28µM*
Cc1c(Cl)cccc1NC(=S)N1CCCCCC1	14µM*	·	·	?	·
CN1c2ccccc2-c2nc3ccccc3n2C1c1ccncc1 (configuration not stated)	-30%	-2%	4%	9%	2%
CC(/C=C1\SC(=S)N(NS(=O)(=O)c2ccccc2)C1=O)=C\c1ccccc1	-13%	-29%	?	-3%	10µM*
CCCCc1ccc(S(=O)(=O)NNC(=S)NCc2ccco2)cc1	8.9µM*	-12%	-7%	?	-9%
Nc1ncc(S(=O)(=O)NCc2cccc(Cl)c2)cn1	·	-14%	-1%	·	-10%
CC(Oc1ccc2c(c1)oc(=O)c1ccccc12)C(=O)NC(Cc1c[nH]c2ccc(O)cc12)C(=O)O (configuration not stated)	13%	·	·	-2%	·
N#Cc1c(N(CCO)CCO)nc(N)c2c(N)nc3c(c12)CC(=O)N3Cc1cccs1	-12%	?	?	-6%	16µM*
CCC/C=N/NC(=O)c1cc(Br)ccc1O	11µM*	-13%	6%	?	?
COc1ccc(S(=O)(=O)N2CC(=O)Nc3ccccc32)cc1	7%	·	·	-14%	·
Cc1ccc(S(=O)(=O)Nc2ccc(NC(=O)Nc3cccc(C(F)(F)F)c3)cc2)cc1	?	2.5µM*[quencher]	13µM*	?	-11%
Cc1cc(C)n(-c2nc3ccccc3c(=O)n2OCC#N)n1	0.5µM*	·	·	1µM*	·
N#CCCn1c(=O)c(-c2ccc(F)cc2)nc2cnc(Oc3ccccc3)nc21	-11%	·	·	-1%	·
Cc1cccc(NC(=O)c2nc[nH]c2C(=O)N[C@@H](Cc2ccccc2)C(=O)OC(C)(C)C)c1	3.2µM*	?	8.9µM*	7.1µM*	?
Cc1ccn2c(Nc3c(C)cccc3C)c(-c3ccc(Cl)s3)nc2c1	·	?	2%	·	?
Cc1cc(C(=O)N/N=C/c2ccc([N+](=O)[O-])cc2)c2ccccc2n1	?	-25%	7%	-2%	-12%
O=C(NCc1nc2ccccc2[nH]1)c1ccc(Cl)c(S(=O)(=O)N2CCCC2)c1	-11%	-24%	-9%	30%	-11%
COc1ccc(COC[C@H](C)[C@H](O[Si](C)(C)C)[C@@H](C)[C@H]2OC(=O)[C@H]2C)cc1	17%	·	·	3%	·
Cc1c(-c2ccccc2)oc2cc(O)ccc2c1=O	19%	-7%	-12%	-6%	-1%
CCOC(=O)c1sc(NC(=O)C2CC2)cc1C	?	-7%	0%	38%	-9%
COc1ccc(/C=N/NC(=O)c2[nH]c3ccc(Br)cc3c2-c2ccccc2)c(C(=O)O)c1OC	-11%	0%	-15%	-15%	?
Cc1cc(C(=O)Nc2ccc3c(c2)OCCO3)c(C)o1	-38%	-1%	8%	-15%	-10%
CO[C@@H]1COC(=O)[C@H](C)NC(=O)C/C=C\[C@@H](C)[C@@H](NS(=O)(=O)c2ccc(C)cc2)COC(=O)C/C=C\[C@@H]1C	-1%[10 µM]	2%[11.6 µM]	5%[11.6 µM]	-1%[10 µM]	-3%[11.5 µM]
CCOC(=O)c1nc(S(C)(=O)=O)ncc1Cl	4µM*	-3%	-6%	5µM*	?

From PubChem
